This passage reports growth inhibition, inhibition and outcome results from PubChem BioAssay.

Experiment [1] can be described thus: antimalarial activity against Dd2 strain (AID 2302;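 active = growth inhibition above 50% at the single 2 µM test dose, taken to imply half-maximal potency below 2 µM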;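 note: 0% = DMSO untreated growth and 100% = chloroquine plus artemisinin killed control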). The settings on record: P. falciparum Dd2 in RBCs, LDH growth readout, 72 h; at 2 µM; stronger effect = higher value.
A short description of experiment [2]: human hepatoma cell viability loss – ATP luminescence, cytotoxicity control for P. falciparum antimalarial project, primary screen (AID 2303;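 active = inhibition above 50%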;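 note: 0% = DMSO wells and 100% = digitonin-killed cells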). The conditions noted are these: HepG2 viability, 24-48 h, at 10 µM, stronger effect = higher value.
The target in experiment [3] is L-lactate dehydrogenase (Plasmodium falciparum (isolate CDC / Honduras)) (UniProt Q27743). Briefly: PfLDH activity inhibition – cell lysate, 3D7 strain, counter-screen for P. falciparum growth inhibition project (AID 2304).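 Note: 0% = vehicle and 100% = reference inhibitor.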 The conditions noted are these: P. falciparum 3D7 crude extract, LDH APAD/NBT absorbance; at 2 µM; stronger effect = higher value. (A counterscreen serves to expose hits that act by an unwanted route or on another target.)

Experiment [4] in a line: inhibition of 3D7 malaria parasite growth – strain 3D7 (AID 2306).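 Note: 0% = DMSO wells and 100% = chloroquine plus artemisinin control wells.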 The conditions noted are these: P. falciparum 3D7 erythrocytic growth, LDH absorbance, 72 h; at 2 µM; stronger effect = higher value.
In experiment [5] the target is Calcium-dependent protein kinase 1 (Plasmodium falciparum (isolate 3D7)) (UniProt P62344). Briefly: PfCDPK1 kinase inhibitors, biochemical, TCAMS library (AID 1159585; cut-off not given, nearly all actives have IC50 up to about 0.98 µM;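 note: inhibitors leave more ATP so luminescence rises with inhibition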). The conditions noted are these: recombinant PfCDPK1, Kinase-Glo ATP depletion luminescence. For orientation: Kinase-Glo measures the ATP left after a reaction by luminescence.
The target of experiment [6] is Plasmodium falciparum protein kinase 6 (PK6, PF3D7_1337100) (UniProt Q8IDW1). Briefly: PfPK6 kinase inhibitors, biochemical, TCAMS library (AID 1159586). The conditions noted are these: recombinant PfPK6, Kinase-Glo ATP depletion luminescence.
Experiment [7] concerns the target Protein kinase 7 (PK7), Plasmodium falciparum 3D7 (PF3D7_0213400) (UniProt Q7YTF7). Briefly: inhibition of Plasmodium PK7 catalytic activity – biochemical, TCAMS antimalarial set, Kinase-Glo luminescence (AID 1159587). The conditions noted are these: recombinant PfPK7, Kinase-Glo ATP depletion luminescence.
The target in experiment [8] is Calcium-dependent protein kinase 4 (Plasmodium falciparum (isolate 3D7)) (UniProt Q8IBS5). Briefly: PfCDPK4 kinase inhibitors, biochemical, TCAMS library (AID 1159588; cut-off not given, nearly all actives have IC50 up to about 0.91 µM). The conditions noted are these: recombinant PfCDPK4, Kinase-Glo ATP depletion luminescence.

Values joined by “and” are separate entries in the source; they are usually repeats but may differ in a detail not shown here. Equal entries are not always repeated. For some assays here: Entries with a potency or affinity are not part of this list. A structure can be active in one record and inactive in another. Active and inactive are the calls of the source. Unless noted, the rule behind the calls is not given here.

Calcium-dependent protein kinase 4 (Plasmodium falciparum (isolate 3D7)), sequence (Q8IBS5 whole entry, looked up): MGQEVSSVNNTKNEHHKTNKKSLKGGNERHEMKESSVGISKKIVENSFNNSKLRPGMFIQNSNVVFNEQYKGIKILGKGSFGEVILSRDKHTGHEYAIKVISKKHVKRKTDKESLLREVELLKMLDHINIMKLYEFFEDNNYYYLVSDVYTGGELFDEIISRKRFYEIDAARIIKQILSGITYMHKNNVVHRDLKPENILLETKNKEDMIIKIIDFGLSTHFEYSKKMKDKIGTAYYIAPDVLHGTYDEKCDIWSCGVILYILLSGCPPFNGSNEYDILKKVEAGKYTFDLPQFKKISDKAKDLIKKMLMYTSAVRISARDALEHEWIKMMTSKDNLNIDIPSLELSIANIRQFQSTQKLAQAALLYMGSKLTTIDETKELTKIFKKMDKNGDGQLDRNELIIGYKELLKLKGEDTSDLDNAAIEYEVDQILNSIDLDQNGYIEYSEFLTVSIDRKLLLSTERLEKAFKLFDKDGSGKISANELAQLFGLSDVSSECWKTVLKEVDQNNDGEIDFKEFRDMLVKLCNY
Protein kinase 7 (PK7), Plasmodium falciparum 3D7 (PF3D7_0213400), sequence (Q7YTF7 1-343): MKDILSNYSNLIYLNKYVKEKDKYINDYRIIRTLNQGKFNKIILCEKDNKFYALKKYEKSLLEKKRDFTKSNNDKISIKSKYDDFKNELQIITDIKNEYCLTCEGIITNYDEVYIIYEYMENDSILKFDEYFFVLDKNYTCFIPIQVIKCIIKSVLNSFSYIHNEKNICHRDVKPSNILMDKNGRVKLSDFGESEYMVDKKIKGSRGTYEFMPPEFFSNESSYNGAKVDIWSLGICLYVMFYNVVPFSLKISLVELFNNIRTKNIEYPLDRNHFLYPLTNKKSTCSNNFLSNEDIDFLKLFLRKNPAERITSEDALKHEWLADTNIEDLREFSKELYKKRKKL
Plasmodium falciparum protein kinase 6 (PK6, PF3D7_1337100), sequence (Q8IDW1 1-305): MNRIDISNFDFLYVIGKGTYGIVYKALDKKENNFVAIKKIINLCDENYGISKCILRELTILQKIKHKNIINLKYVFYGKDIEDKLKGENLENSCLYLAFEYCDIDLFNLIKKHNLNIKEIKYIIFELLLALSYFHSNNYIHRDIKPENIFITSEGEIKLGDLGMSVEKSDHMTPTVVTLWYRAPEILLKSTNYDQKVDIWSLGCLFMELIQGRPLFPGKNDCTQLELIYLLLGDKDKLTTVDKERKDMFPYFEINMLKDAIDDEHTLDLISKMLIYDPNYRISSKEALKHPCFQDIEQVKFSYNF
Calcium-dependent protein kinase 1 (Plasmodium falciparum (isolate 3D7)), sequence (P62344 whole entry, looked up): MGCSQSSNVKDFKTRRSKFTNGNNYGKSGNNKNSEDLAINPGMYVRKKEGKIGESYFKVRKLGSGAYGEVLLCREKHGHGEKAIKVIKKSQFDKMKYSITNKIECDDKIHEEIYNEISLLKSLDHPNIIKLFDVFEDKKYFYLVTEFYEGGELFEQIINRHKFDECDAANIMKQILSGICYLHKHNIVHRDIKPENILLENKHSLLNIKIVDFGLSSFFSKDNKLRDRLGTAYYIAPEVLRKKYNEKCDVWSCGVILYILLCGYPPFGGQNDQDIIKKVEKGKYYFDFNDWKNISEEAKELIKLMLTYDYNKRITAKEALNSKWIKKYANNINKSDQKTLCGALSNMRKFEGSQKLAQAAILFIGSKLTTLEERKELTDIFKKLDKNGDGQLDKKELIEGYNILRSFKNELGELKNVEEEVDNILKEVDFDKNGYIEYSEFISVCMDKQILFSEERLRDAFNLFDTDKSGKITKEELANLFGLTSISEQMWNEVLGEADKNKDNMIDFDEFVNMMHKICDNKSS
L-lactate dehydrogenase (Plasmodium falciparum (isolate CDC / Honduras)), sequence (Q27743 whole entry, looked up): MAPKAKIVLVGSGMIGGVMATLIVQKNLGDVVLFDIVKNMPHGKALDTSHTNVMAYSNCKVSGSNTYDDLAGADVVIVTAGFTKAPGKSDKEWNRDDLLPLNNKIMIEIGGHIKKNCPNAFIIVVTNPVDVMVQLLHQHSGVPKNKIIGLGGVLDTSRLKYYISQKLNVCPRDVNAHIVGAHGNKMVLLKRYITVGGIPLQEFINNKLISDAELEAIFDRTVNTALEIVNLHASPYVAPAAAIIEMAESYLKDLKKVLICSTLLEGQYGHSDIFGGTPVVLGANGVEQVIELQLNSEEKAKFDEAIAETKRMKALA

With `S=C(NCCc1ccc(Cl)cc1)NC1CCC(CN2CCC(c3c[nH]c4ccccc34)CC2)CC1` (configuration not stated), the growth inhibition in experiment [1] is 34% (inactive) and 84% (active); in experiment [4], 100% (active) and 101% (active). Moreover, the inhibition – broadly, the drop in the measured response relative to a control, in per cent – was 37% (inactive) and 42% (inactive) in experiment [2]; -2% (inactive) and -8% (inactive) in experiment [3]. The result in experiment [5], in experiment [6], in experiment [7] and in experiment [8] was inactive.

On to `OC(CNC1CCCCCCC1)c1ccc(Cl)c(Cl)c1` (configuration not stated), for which the growth inhibition was 99% (active) in experiment [1] and 100% (active) in experiment [4]. For the same molecule, the inhibition in experiment [2] was 17% (inactive); in experiment [3] it was -5% (inactive). Also, the result in experiment [5], in experiment [6], in experiment [7] and in experiment [8] was inactive.

In the case of `O=C(/C=C/c1cccs1)NC1CCC(CN2CCC(c3c[nH]c4ccccc34)CC2)CC1` (configuration not stated), the growth inhibition in experiment [1] is 29% (inactive); in experiment [4], 82% (active). Further, the inhibition is 33% (inactive) in experiment [2] and -1% (inactive) in experiment [3]. Besides, the outcome in experiment [5], in experiment [6], in experiment [7] and in experiment [8] was inactive.

For `O=C(C=Cc1ccc(-c2ccccc2)cc1)NC1CCC(CN2CCC(c3c[nH]c4ccccc34)CC2)CC1` (configuration not stated), the growth inhibition in experiment [1] was 85% (active) and 98% (active); in experiment [4], 101% (active). The inhibition in experiment [2] is 43% (inactive) and 97% (active); in experiment [3] it was -7% (inactive). In addition, the outcome in experiment [5], in experiment [6], in experiment [7] and in experiment [8] was inactive.

On to `CC(Cc1ccc(OCc2ccc(CCN(C)C)cc2)cc1)NCCc1cccc(Cl)c1` (configuration not stated), for which the growth inhibition in experiment [1] is 78% (active); in experiment [4] it was 100% (active). Also, the inhibition in experiment [2] is 42% (inactive); in experiment [3], 5% (inactive). Moreover, the outcome in experiment [5], in experiment [6], in experiment [7] and in experiment [8] was inactive.

Consider `CN1C(=O)[C@H](NC(=O)[C@@H](Cc2ccccc2)NC(=S)Nc2ccccc2)N=C(c2ccccc2)c2ccccc21`, for which the growth inhibition in experiment [1] was 23% (inactive); in experiment [4], 86% (active). The inhibition in experiment [2] was -8% (inactive); in experiment [3], -1% (inactive). For the same molecule, the outcome in experiment [5], in experiment [6], in experiment [7] and in experiment [8] was inactive.

As for `CN1CC=C(c2c[nH]c3ccc(Br)cc23)CC1`, the growth inhibition in experiment [1] was 80% (active); in experiment [4] it was 88% (active). The inhibition is -3% (inactive) in experiment [2] and 1% (inactive) in experiment [3]. In addition, the result in experiment [5], in experiment [6], in experiment [7] and in experiment [8] was inactive.

As to `Cc1ccc(CC(C)NCC(O)c2cccc(Br)c2)cc1` (configuration not stated), the growth inhibition in experiment [1] was 97% (active); in experiment [4] it was 99% (active). In addition, the values for the inhibition in experiment [2] and in experiment [3] were 7% (inactive) and 3% (inactive), respectively. In addition, the result in experiment [5], in experiment [6], in experiment [7] and in experiment [8] was inactive.

Regarding `CO[C@@H]1C[C@@H](C(=O)Nc2ccccc2)N(c2ccc(C#N)c3ccccc23)C1`, the growth inhibition in experiment [1] was 100% (active); in experiment [4] it was 98% (active). Further, the inhibition in experiment [2] was 7% (inactive); in experiment [3] it was 6% (inactive). Besides, the result in experiment [5], in experiment [6], in experiment [7] and in experiment [8] was inactive.

For the molecule `Cc1cc(N)nc2ccc(CNCCc3ccccc3Br)cc12`, the growth inhibition was 77% (active) in experiment [1] and 102% (active) in experiment [4]. For the same molecule, the inhibition in experiment [2] is 28% (inactive); in experiment [3] it was 7% (inactive). Besides, the result in experiment [5], in experiment [6], in experiment [7] and in experiment [8] was inactive.

`O=C(CCCCCc1ccccc1)NC1CCC(CN2CCC(c3c[nH]c4ccccc34)CC2)CC1` (configuration not stated): the results for the growth inhibition in experiment [1] and in experiment [4] were 5% (inactive) and 86% (active), respectively. The inhibition in experiment [2] was 34% (inactive); in experiment [3], -3% (inactive). For the same molecule, the outcome in experiment [5], in experiment [6], in experiment [7] and in experiment [8] was inactive.

Take `Cc1cc(-c2ncc[nH]2)ccc1-c1ccc(C(=O)N2CCc3cc4c(cc32)C2(CCN(C)CC2)CO4)cc1`: the growth inhibition was 98% (active) in experiment [1] and 101% (active) in experiment [4]. Also, the inhibition was 32% (inactive) in experiment [2] and 0% (inactive) in experiment [3]. Also, the result in experiment [5], in experiment [6], in experiment [7] and in experiment [8] was inactive.

As for `O=C(NC1CCC(CN2CCC(c3c[nH]c4ccccc34)CC2)CC1)c1cc(-c2ccccc2)c(C(F)(F)F)s1` (configuration not stated), the growth inhibition was 101% (active) in experiment [1] and 100% (active) in experiment [4]. Moreover, the inhibition in experiment [2] was 55% (active); in experiment [3], 2% (inactive). The result in experiment [5], in experiment [6], in experiment [7] and in experiment [8] was inactive.

As for `O=C(/C=C/c1ccc(Cl)c(Cl)c1)N1CC[C@H]2C[C@H](N3CCC(c4c[nH]c5ccccc45)CC3)CC[C@@H]2C1`, the growth inhibition in experiment [1] is 99% (active); in experiment [4], 100% (active). Also, the inhibition in experiment [2] was 31% (inactive); in experiment [3], 0% (inactive). Besides, the result in experiment [5], in experiment [6], in experiment [7] and in experiment [8] was inactive.

Turning to `COc1ccc(C(=O)[C@H]2C[C@@H]2CN2CC=C(c3c[nH]c4cccc(Br)c34)CC2)cc1`, the growth inhibition is 67% (active) in experiment [1] and 88% (active) in experiment [4]. Moreover, the inhibition in experiment [2] was 32% (inactive); in experiment [3] it was -3% (inactive). In addition, the outcome in experiment [5], in experiment [6], in experiment [7] and in experiment [8] was inactive.

`O=P(O)(O)Oc1c(Br)cc(Br)cc1-c1cc(Br)cc(Br)c1O`: the growth inhibition in experiment [1] is -2% (inactive); in experiment [4], 97% (active). Also, the inhibition in experiment [2] was 10% (inactive); in experiment [3], -4% (inactive). The result in experiment [5], in experiment [6], in experiment [7] and in experiment [8] was inactive.

Turning to `COc1ccc(CN2CCN(CCOC(c3ccc(F)cc3)c3ccc(F)cc3)CC2)c(O)c1`, the growth inhibition in experiment [1] and in experiment [4] was 97% (active) each time. Further, the inhibition in experiment [2] was 6% (inactive); in experiment [3] it was -6% (inactive). Besides, the result in experiment [5], in experiment [6], in experiment [7] and in experiment [8] was inactive.

Regarding `Oc1ccc2[nH]cc(C3=CCN(CCc4ccccc4)CC3)c2c1`, the growth inhibition in experiment [1] was 60% (active); in experiment [4], 96% (active). For the same molecule, the inhibition in experiment [2] was 11% (inactive); in experiment [3], 3% (inactive). Moreover, the outcome in experiment [5], in experiment [6], in experiment [7] and in experiment [8] was inactive.

In the case of `CC(Cc1ccc(OCCCCOc2ccccc2)cc1)NCCCc1nc2ccccc2[nH]1` (configuration not stated), the growth inhibition in experiment [1] is 67% (active); in experiment [4], 97% (active). In addition, the inhibition in experiment [2] was 99% (active); in experiment [3] it was 3% (inactive). In addition, the result in experiment [5], in experiment [6], in experiment [7] and in experiment [8] was inactive.
